From ChEMBL document CHEMBL1157539, “Thousands of chemical starting points for antimalarial lead identification” (Nature, 2010) come the findings set out here.

Each structure is given as a SMILES string.

This assay has as its system HepG2. Description: GSK_TCMDC: Percent inhibition of human HepG2 cell line. Test compounds present at 10uM. In kind it is functional.
As usually defined, the Inhibition is the change of the read-out against control, counted positive when it falls. Compound `CC(C)=CCc1c(-c2ccc(O)cc2O)oc2c3c(cc(O)c2c1=O)OC(C)(C)C=C3` [MORUSIN] registered an Inhibition of 1%. `CCNc1cc(C(=O)N[C@@H](Cc2ccccc2)[C@H](O)CNCc2cc(OC)cc(OC)c2)cc(N2CCCS2(=O)=O)c1.Cl` registered an Inhibition of 0%. `O=C(Nc1ccc(Br)cc1)N(CCN1CCOCC1)CC(O)COCc1ccc(Cl)c(Cl)c1.O=C(O)C(F)(F)F` (stereo unspecified) showed an Inhibition of 16%. As for `CCN1CCN(CC(O)CNC(=O)Nc2ccc(Cl)cc2)CC1.O=C(O)C(F)(F)F` (stereo unspecified), the Inhibition is reported as 29%. Then `COc1ccc2c(=NN=Cc3ccncc3)cc(C)[nH]c2c1`, with 0%; and `CCOc1ccc(-c2n[nH]c(C(F)(F)F)c2-c2ccccc2OC)c(O)c1`, with 22%; and `CN(C)CCOc1ccc(-c2cc(-c3ccnc(N)n3)c(-c3ccc(Cl)c(O)c3)o2)cc1`, with 14%. As for `O=C1C(c2ccccc2)=C(Nc2ccc(OC(F)(F)F)cc2)c2ccccc21`, the Inhibition is recorded as 18%.

Consider `O=C(Nc1ccc(F)cc1F)NC1CCN(c2ccnc3cc(Cl)ccc23)C1.O=C(O)C(F)(F)F` (stereo unspecified), for which the Inhibition is recorded as 25%. Compound `CC(=O)Oc1c(C2CCN(CCCCNC(=O)c3ccc(NC(=O)c4ccc(Cl)cc4)cc3)CC2)ccc2c1CCCC2` showed an Inhibition of 21%. For `N#Cc1ccc(-c2ccc(C(=O)NCCCCN3CCC(c4ccncc4)CC3)cc2)cc1`, the Inhibition was 34%.

`CCCCCCCN1CCC(CCNc2ccnc3ccc(OC)cc23)CC1` had an Inhibition of 5%.

Consider `CNc1ccc(CNCc2ccc(-c3ccc(-c4nc5cc(F)ccc5[nH]4)cc3)cc2)cc1.O=C(O)C(F)(F)F`, for which the Inhibition was found to be 38%. For `CC(C)CCN1CCCN(Cc2ccc(C(=O)Nc3ccc(Cl)cc3)cc2)CC1.O=C(O)C(F)(F)F`, the Inhibition is listed as 46%.

`O=C(Nc1ccc2c(c1)CCC2)N[C@H]1CCN(CCCCCNC(=O)C2CC2c2ccc(Cl)c(Cl)c2)C1` (stereo partly specified) yielded an Inhibition of 37%. `N#Cc1cccc(C(=O)Nc2ccc(-c3cccc(CN4CCCC4)c3)cc2)c1.O=C(O)C(F)(F)F` yielded an Inhibition of 15%. `CNCCNCc1ccc(-c2cccc(-c3nc4cc(F)ccc4[nH]3)c2)cc1.O=C(O)C(F)(F)F` displayed an Inhibition of 10%. The same measure for `COCCN1CCC(CN(C)CC(C)(C)c2nc(-c3ccc(Cl)c(O)c3)c(-c3ccncc3)[nH]2)CC1.Cl`: 0%; for `O=C(O)C(F)(F)F.O=S(=O)(Nc1ccc(-c2ccc(CN3CCCC3)cc2)cc1)c1cccc2cccnc12`: 37%. The same measure for `CCN(CC)CCN(Cc1ccc(-c2ccc(Cl)cc2)cc1)C(=O)Cn1c(CCc2cccc(F)c2F)nc(=O)c2ccccc21.O=C(O)C(O)C(O)C(=O)O`: 45%; for `Cc1cc(OCCCN2CCCCC2)ccc1NC(=O)COc1ccc(Cl)cc1C(=O)c1cc(C#N)cc(C(F)(F)F)c1`: 23%; for `CC1=C(C(=O)Nc2cc3cn[nH]c3cc2F)C(c2cccc(NS(C)(=O)=O)c2)CC(=O)N1` (stereo unspecified): 0%. For `COc1ccc2ncc(F)c(NC(=O)C3CCC(NCc4cc5c(F)cccc5[nH]4)CC3)c2n1.Cl` (stereo unspecified), the Inhibition was found to be 39%. The compound `O=CO.c1ccc(-c2ccc(CNCCCNc3nc4ccccc4[nH]3)cc2)cc1` gave an Inhibition of 20%. `CN(CCCCCNC(=O)/C=C/c1ccc(Cl)c(Cl)c1)CCCCc1c[nH]c2ccccc12`: the Inhibition is 17%. In turn, `CC(C)(C)NC(=O)c1ccc(Oc2ccc(OC(F)(F)F)cc2)c(NC(=O)C(C)(C)C)c1` had an Inhibition of 0%.
